Measured values reported in PubChem BioAssay (NCI).
The panel holds about 83,000 compounds, 20% with a hit somewhere; the sample as a whole holds those more often.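 Plates (96-well) were seeded with cells, treated with compound at one concentration, and incubated for 48 hours before percent growth was determined.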 Values without a mark were called inactive. Calls of active or inactive are those of the source.

The molecules below were run on NCI-H23 lung (assay: NCI-60 one-dose screen, 48 h (100 = growth as untreated, 0 = no growth, -100 = all killed)). Details: 10 µM unless noted.
Method: Growth inhibition of the NCI-H23 human Non-Small Cell Lung tumor cell line is measured as a screen for anti-cancer activity. Cells are grown in 96 well plates and exposed to the test compound for 48 hours. Compounds are tested at a single concentration, which is 10^-5 M for most compounds. The reported endpoint is percent growth (GI% or GIPRCNT), where numbers from 0 - 100% represent growth inhibition, and numbers from -100% - 0 represent cell death. For example, a value of 40 represents 60% growth inhibition. A value of 0 means no net growth occurred over the course of the experiment. A value of -40 indicates 40% of cells at the beginning of the experiment died by the end of the experiment. A value of -100 means all cells are dead at the end of the experiment.
NCI-60 Human Tumor Cell Lines Screen was performed using the standard one-dose NCI protocol, which is described in more detail at https://dtp.cancer.gov/discovery_development/nci-60/default.htm.
Compounds with GIPRCNT values below 10 were considered active. Activity score was based on GIPRCNT using the following formula: […]
Score is 0 for GIPRCNT values of 100 or above, 50 for GIPRCNT values of 0, and 100 for GIPRCNT values of -100.

Row | SMILES | growth
1 | COc1ccc(Cn2nc3c(c2-c2cc(OC)c(OC)c(OC)c2)-c2oncc2CC3)cc1 | 79.8%
2 | COc1ccc(-c2nc(SCC(C)C)nc(N/N=C(/C)c3ccc(OC)c(OC)c3)c2C#N)cc1 | 89.7%
3 | COc1ccc(-c2nc(SC(C)C)nc(NNC(N)=O)c2C#N)cc1 | 97.8%
4 | Fc1ccccc1CSc1ncnc2nc[nH]c12 | 110%
5 | CN(C)C(=O)OCc1nc2c(N3CCOCC3)nc(-c3ccccc3)nc2n1C | -67.3% (active)
6 | CCOC(=O)c1c(C)nc2c(c1N)C(=O)C(=O)N2Cc1ccc(C(F)(F)F)cc1 | 69.8%
7 | CC(C)Cc1ccc(C(C)C(=O)NCc2ccc(Cn3c(=O)sn(-c4ccc(Cl)cc4)c3=O)cc2)cc1 (stereo not given) | 85.6%
8 | CC(=O)N1N=C(c2cccc(Nc3ccncc3)c2)CC1c1ccccc1 (stereo not given) | 93.3%
9 | COc1ccccc1/C=C1\COc2ccc(-c3ccccc3)cc2C1=O | 68%
10 | O=C(Nc1cccc(Cl)c1)Oc1c(Br)c(Br)c(Br)c(Br)c1Br | 91%
11 | S=c1[nH]cccc1-c1nnc2n1Nc1nc3ccccc3cc1CS2 | 90.7%
12 | CO[C@@H]1[C@H](N(C)C(=O)c2ccccc2)C[C@@H]2O[C@]1(C)n1c3ccccc3c3c4c(c5c6ccccc6n2c5c31)C(=O)NC4=O | 44.2%
13 | COc1cc2nc(Cc3ccc(C)cc3)[nH]c(=O)c2cc1OC | 105%
14 | CN1C2CCC1CN(c1cnc(C(=O)Nc3cc(F)cc4cccnc34)cn1)C2 | 46.8%
15 | COc1ccc(-c2nc(N/N=C/c3c[nH]c4ccccc34)nc(N3CCOCC3)c2C#N)cc1 | 111%
16 | CC(=O)N1N=C(c2cccc(Nc3ccncc3)c2)CC1c1ccc2c(c1)OCO2 (stereo not given) | 87.4%
17 | C[C@]12C[C@H]1CC[C@]1(C)[C@@H]2CC[C@@]23C[C@H](CC[C@H]21)[C@@](O)(CO)C3 | 98.5%
18 | S=c1[nH]cccc1-c1nnc2n1Nc1nc3ccc(Cl)cc3cc1CS2 | 92%
19 | Nc1nnc2cc(Cl)ccc2n1 | 110%
20 | COc1ccc(C(O)c2cc3c(N)c(C(=O)Nc4cccc(OC)c4)sc3nc2C)cc1 (stereo not given) | 30%

Row | SMILES | growth
21 | C=C1C(=O)O[C@H]2[C@H]1CC/C(COC(=O)CCCCCC(=O)OC/C1=C/CC[C@@]3(C)O[C@H]3[C@H]3OC(=O)C(=C)[C@@H]3CC1)=C\CC[C@@]1(C)O[C@@H]21 | 9.16% (active)
22 | Cc1cc(NC(=O)c2cnc(N3CCN(CCOCCOCCOCCOCCC(=O)N[C@H](C(=O)N4C[C@H](O)C[C@H]4C(=O)N[C@@H](C)c4ccc(-c5scnc5C)cc4)C(C)(C)C)CC3)cn2)c2ncccc2c1 | 4.34% (active)
23 | N/C(=N\N=C\c1cc2ccccc2s1)N/N=C/c1cc2ccccc2s1 | 103%
24 | Fc1ccc(C2CC(c3cccc(Nc4ccncc4)c3)=NN2c2ccc(Cl)cc2)cc1 (stereo not given) | 88.6%
25 | NNC(=O)/C(=C\c1ccc([N+](=O)[O-])cc1)CC(=O)c1ccc(Cl)c(Cl)c1 | 91.6%
26 | CCCc1cc2c(cc1Br)OCO2 | 96.2%
27 | CCN1C(=O)/C(=c2\sc3n(c2=O)NC2C(N=3)N(CC)C(=O)N2CC)c2ccccc21 (stereo not given) | 38.5%
28 | Clc1nc(Nc2ccccc2)nc(Nc2ccccc2)n1 | 103%
29 | COc1ccc2c(c1)c(CC(=O)NCCOCCOCC(=O)Nc1ccc(OC)c(C(N)=O)c1O)c(C)n2C(=O)c1ccc(Cl)cc1 | 90.1%
30 | C#CCn1cc(C=C2C(=O)NC(=S)NC2=O)c2cc(Cl)ccc21 | -4.83% (active)
31 | Cn1c2c(Cl)c(Cl)ccc2c2cc(N)[nH]c(=O)c21 | 76.2%
32 | C=C1C(=O)O[C@H]2[C@H]1CC/C(CNC(=O)/C=C/c1ccccc1F)=C\CC[C@@]1(C)O[C@@H]21 | 64.8%
33 | COc1ccccc1N1CCN(C(=O)c2ccc3nc(NC(=O)c4ccc(NCCc5ccccc5)c([N+](=O)[O-])c4)sc3c2)CC1 | 81.9%
34 | FC(F)(F)c1cccc(Oc2ccc(Nc3ncnc4ccc(OCCCN5CCOCC5)cc34)cc2Cl)c1 | 76.1%
35 | C=C1C(=O)O[C@H]2[C@H]1CC/C(COC(=O)NCCc1c[nH]c3ccc(Cl)cc13)=C\CC[C@@]1(C)O[C@@H]21 | 13.8%
36 | N#CSCC1CC(O)(c2ccccc2)C(c2ccccc2)C(c2ccc(F)cc2)O1 (stereo not given) | 7.22% (active)
37 | Cn1c(COC(=O)NCCc2ccccn2)nc2c(N3CCOCC3)nc(Cl)nc21 | 16.9%
38 | CC(Oc1ccc(C(=O)NS(=O)(=O)C(C)(C)C)cc1C(F)(F)F)c1ccc(Oc2ccccc2)cn1 (stereo not given) | 83.8%
39 | N/C(=N\N=C\c1cc2ccccc2[nH]1)N/N=C/c1cc2ccccc2[nH]1 | 96.3%
40 | COc1ccccc1/C=N/NC1=NC2C(N1)N(C)C(=O)N2C (stereo not given) | 100%
